Reference: PubChem BioAssay (NCI)
The panel holds about 79,000 compounds, 15% with a hit somewhere; the sample as a whole holds those more often. Activity calls are given as the source filed them. Rule as the data show it: active = growth inhibition above about 70%; inactive = the rest.

Key:
[1] = NCI Yeast Anticancer Drug Screen. Data for the mlh1 strain (AID 171);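 also: 0% = growth of vehicle-treated control cultures of the same strain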; details: S. cerevisiae mlh1 strain growth inhibition, stronger effect = higher value
Procedure, shortened: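 Growth of the mutant yeast strain after compound exposure, expressed as inhibition relative to vehicle-only controls.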

[2] = NCI Yeast Anticancer Drug Screen. Data for the sgs1 strain (AID 173);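 also: 0% = growth of vehicle-only control cultures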; details: S. cerevisiae sgs1 mutant, stronger effect = higher value
Procedure, shortened: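 Growth of a yeast strain bearing a defined genetic alteration is measured after compound treatment. Inhibition is expressed relative to vehicle-only controls.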

[3] = NCI Yeast Anticancer Drug Screen. Data for the mlh1 rad18 strain (AID 175); details: S. cerevisiae mlh1 rad18 strain growth inhibition, stronger effect = higher value
Procedure, shortened: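 Read-out is yeast growth inhibition, calculated against vehicle-only controls. The compound was applied to a strain engineered with DNA damage repair alterations.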

[4] = NCI Yeast Anticancer Drug Screen. Data for the rad18 strain (AID 177); details: S. cerevisiae rad18 mutant growth inhibition, stronger effect = higher value
Procedure, shortened: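 Growth of the mutant yeast strain after compound exposure, normalised to vehicle-only cultures.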

[5] = NCI Yeast Anticancer Drug Screen. Data for the rad52 strain (AID 147);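 also: 0% = growth of vehicle-treated control cultures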; details: S. cerevisiae rad52 mutant growth inhibition, stronger effect = higher value
Procedure, shortened: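 Compounds are applied to a genetically defined yeast strain lacking normal DNA damage repair, and inhibition of growth is expressed relative to cultures given vehicle only.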

[6] = NCI Yeast Anticancer Drug Screen. Data for the wt1 strain (AID 149);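 also: 0% = growth of vehicle-treated wt1 cultures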; details: S. cerevisiae wt1 strain (SPY 50644) growth inhibition, stronger effect = higher value
Procedure, shortened: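 Vehicle-normalised growth inhibition; strain wt1; compound exposure.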

[7] = NCI Yeast Anticancer Drug Screen. Data for the rad50EPP+ strain (AID 151);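 also: 0% = growth of vehicle-treated control cultures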; details: S. cerevisiae rad50 mutant strain, stronger effect = higher value
Procedure, shortened: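 Compounds were applied to the rad50EPP+ yeast strain, which bears a defined DNA repair alteration, and growth inhibition was determined relative to vehicle-treated cultures.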

[8] = NCI Yeast Anticancer Drug Screen. Data for the mgt1 strain (AID 153); details: S. cerevisiae mgt1 mutant growth inhibition, stronger effect = higher value
Procedure, shortened: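 Strain: mgt1 yeast, one of a set carrying defined DNA damage repair or cell cycle control alterations. Compound-treated growth compared with vehicle.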

[9] = NCI Yeast Anticancer Drug Screen. Data for the rad50 strain (AID 155);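 also: 0% = growth of vehicle-only cultures of the same strain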; details: S. cerevisiae rad50 strain growth inhibition, stronger effect = higher value
Procedure, shortened: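 A DNA repair-deficient yeast mutant serves as the test organism; compound-induced growth inhibition is calculated against vehicle-treated cells.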

[10] = NCI Yeast Anticancer Drug Screen. Data for the mec2-1 strain (AID 157); details: S. cerevisiae mec2-1 strain, stronger effect = higher value
Procedure, shortened: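 Strain: mec2-1 (DNA repair/cell cycle alteration). Compound exposure, then growth measured; inhibition expressed relative to vehicle.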

[11] = NCI Yeast Anticancer Drug Screen. Data for the rad14 strain (AID 159);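 also: 0% = growth of vehicle-treated control cultures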; details: S. cerevisiae rad14 strain growth inhibition, stronger effect = higher value
Procedure, shortened: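 Vehicle-treated cultures served as the baseline for growth inhibition of a DNA repair-mutant yeast strain exposed to each compound.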

[12] = NCI Yeast Anticancer Drug Screen. Data for the sgs1 mgt1 strain (AID 161);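 also: 0% = growth of cultures given vehicle only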; details: S. cerevisiae sgs1 mgt1 strain, stronger effect = higher value
Procedure, shortened: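 Genetically altered yeast, compound exposure, growth inhibition relative to vehicle.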

[13] = NCI Yeast Anticancer Drug Screen. Data for the cln2 rad14 strain (AID 165);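 also: 0% = growth equal to vehicle treated cultures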; details: S. cerevisiae cln2 rad14 strain, stronger effect = higher value
Procedure, shortened: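 Compounds are applied to the cln2 rad14 yeast strain, and growth is then compared with that of vehicle-treated cultures to give inhibition.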

[14] = NCI Yeast Anticancer Drug Screen. Data for the bub3 strain (AID 167); details: S. cerevisiae bub3 mutant strain, stronger effect = higher value
Procedure, shortened: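 Inhibition values come from growth of compound-treated mutant yeast normalised to vehicle-treated controls.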

[15] = NCI Yeast Anticancer Drug Screen. Data for the CLN2oe strain (AID 163);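 also: 0% = growth of vehicle-only control cultures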; details: S. cerevisiae CLN2oe strain, stronger effect = higher value
Procedure, shortened: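 Growth of a genetically modified yeast strain is measured after compound exposure and compared with cultures given vehicle alone.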

[16] = NCI Yeast Anticancer Drug Screen. Data for the wt2 strain (AID 169);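 also: 0% = growth of vehicle-treated yeast cultures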; details: S. cerevisiae wt2 strain growth inhibition, stronger effect = higher value
Procedure, shortened: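 This strain belongs to a panel of yeast strains with defined genetic alterations in DNA damage repair or cell cycle control. Compounds are applied, and growth inhibition is measured against vehicle-treated cultures.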

[17] = at 5.0 µM (retest, dose inferred, filed as 0.5)
[18] = at 50.0 µM (retest, dose inferred, filed as 5.0)

Measured: growth inhibition

O=C1C2CC(Cl)C(SSC3CC4C(=O)N(SC(Cl)(Cl)C(Cl)Cl)C(=O)C4CC3Cl)CC2C(=O)N1SC(Cl)(Cl)C(Cl)Cl (centres undefined)
active: [1]; at 3.7 µM 97% | [1]; at 11.0 µM 98% | [1]; at 33.0 µM 97% | [1]; at 100.0 µM 93% | [2]; at 1.2 µM 80% | [2]; at 3.7 µM 98% | [2]; at 11.0 µM 97% | [2]; at 33.0 µM 96% | [2]; at 100.0 µM 87% | [3]; [17] 99% | [3]; [18] 96% | [3]; at 50.0 µM 90.8% | [4]; at 1.2 µM 96% | [4]; at 3.7 µM 97% | [4]; at 11.0 µM 97% | [4]; at 33.0 µM 97% | [4]; at 100.0 µM 89%
inactive: [1]; at 1.2 µM 64%

Nc1nc(N)c2c(Cl)c(CNc3ccc(C(=O)NC(CC(=O)O)C(=O)O)cc3)ccc2n1 (centres undefined)
inactive: [5]; at 1.2 µM 40% | [5]; at 3.7 µM 35% | [5]; at 11.0 µM 52% | [6]; at 1.2 µM 19% | [6]; at 3.7 µM 15% | [6]; at 11.0 µM 17% | [6]; at 33.0 µM 42% | [7]; at 1.2 µM 10% | [7]; at 3.7 µM 6% | [7]; at 11.0 µM 13% | [7]; at 33.0 µM 17% | [7]; at 100.0 µM 41% | [8]; at 1.2 µM 6% | [8]; at 3.7 µM -3% | [8]; at 11.0 µM -2% | [8]; at 33.0 µM 30% | [8]; at 100.0 µM 55% | [9]; at 1.2 µM 12% | [9]; at 3.7 µM 18% | [9]; [17] 8% | [9]; at 11.0 µM 14% | [9]; at 33.0 µM 65% | [9]; [18] 47% | [10]; at 1.2 µM 14% | [10]; at 3.7 µM 28% | [10]; [17] 0% | [11]; at 1.2 µM -8% | [11]; at 3.7 µM -11% | [11]; at 11.0 µM -18% | [11]; at 33.0 µM 44% | [12]; [17] 20% | [12]; [18] 50% | [12]; at 50.0 µM 55.5% | [13]; [17] 20% | [13]; [18] 16% | [13]; at 50.0 µM 19.4% | [14]; at 1.2 µM 3% | [14]; at 3.7 µM -10% | [14]; [17] -9% | [14]; at 11.0 µM 14% | [14]; at 33.0 µM 7% | [14]; [18] 26% | [14]; at 50.0 µM 43.5% | [1]; at 1.2 µM 16% | [1]; at 3.7 µM 12% | [1]; at 11.0 µM 1% | [1]; at 33.0 µM 25% | [1]; at 100.0 µM 44% | [2]; at 1.2 µM 30% | [2]; at 3.7 µM 22% | [2]; at 11.0 µM 31% | [2]; at 33.0 µM 45% | [2]; at 100.0 µM 66% | [3]; [17] 12% | [3]; [18] 46% | [3]; at 50.0 µM 52.1% | [4]; at 1.2 µM 48% | [4]; at 3.7 µM 54% | [4]; at 11.0 µM 57%
active: [5]; at 33.0 µM 80% | [5]; at 100.0 µM 91% | [6]; at 100.0 µM 74% | [9]; at 50.0 µM 77.5% | [9]; at 100.0 µM 80% | [10]; at 11.0 µM 75% | [10]; at 33.0 µM 93% | [10]; [18] 90% | [10]; at 50.0 µM 87.8% | [10]; at 100.0 µM 95% | [11]; at 100.0 µM 78% | [14]; at 100.0 µM 72% | [4]; at 33.0 µM 78% | [4]; at 100.0 µM 84%

O=c1oc2ccccc2c(O)c1C(c1ccc2c(c1)Cc1ccccc1-2)c1c(O)c2ccccc2oc1=O
active: [5]; at 100.0 µM 96% | [6]; at 100.0 µM 97% | [9]; at 50.0 µM 70.2% | [9]; at 100.0 µM 96% | [10]; at 33.0 µM 95% | [10]; [18] 92% | [10]; at 50.0 µM 89% | [10]; at 100.0 µM 97% | [11]; at 33.0 µM 97% | [11]; at 100.0 µM 98% | [12]; [18] 96% | [12]; at 50.0 µM 73.4% | [15]; at 33.0 µM 91% | [15]; at 100.0 µM 97% | [13]; [18] 95% | [13]; at 50.0 µM 79% | [14]; [18] 95% | [14]; at 50.0 µM 75.9% | [14]; at 100.0 µM 96% | [16]; at 33.0 µM 95% | [16]; at 100.0 µM 93% | [1]; at 33.0 µM 96% | [1]; at 100.0 µM 98% | [2]; at 33.0 µM 83% | [2]; at 100.0 µM 97% | [3]; at 50.0 µM 88% | [4]; at 100.0 µM 96%
inactive: [5]; at 1.2 µM -7% | [5]; at 3.7 µM 15% | [5]; at 11.0 µM 19% | [5]; at 33.0 µM 65% | [6]; at 1.2 µM -16% | [6]; at 3.7 µM -5% | [6]; at 11.0 µM 5% | [6]; at 33.0 µM 53% | [7]; at 1.2 µM -16% | [7]; at 3.7 µM 43% | [7]; at 11.0 µM 46% | [7]; at 33.0 µM 50% | [7]; at 100.0 µM 51% | [9]; at 1.2 µM 1% | [9]; at 3.7 µM 14% | [9]; [17] 17% | [9]; at 11.0 µM 22% | [9]; at 33.0 µM 61% | [9]; [18] 5% | [10]; at 1.2 µM -18% | [10]; at 3.7 µM -4% | [10]; [17] 12% | [10]; at 11.0 µM 25% | [11]; at 1.2 µM 9% | [11]; at 3.7 µM 14% | [11]; at 11.0 µM 18% | [12]; [17] -14% | [15]; at 1.2 µM 23% | [15]; at 3.7 µM 0% | [15]; at 11.0 µM 15% | [13]; [17] 10% | [14]; at 1.2 µM -7% | [14]; at 3.7 µM -2% | [14]; [17] 18% | [14]; at 11.0 µM 13% | [14]; at 33.0 µM 63% | [16]; at 1.2 µM -17% | [16]; at 3.7 µM -14% | [16]; at 11.0 µM 52% | [1]; at 1.2 µM 4% | [1]; at 3.7 µM 3% | [1]; at 11.0 µM 25% | [2]; at 1.2 µM 18% | [2]; at 3.7 µM 29% | [2]; at 11.0 µM 17% | [3]; [17] 14% | [3]; [18] 59% | [4]; at 1.2 µM 21% | [4]; at 3.7 µM 25% | [4]; at 11.0 µM 23% | [4]; at 33.0 µM 52%
